{"source": "PubChem BioAssay AID2069", "about": "(Sanford-Burnham Center for Chemical Genomics, 2009)", "note": "The whole screen tested about 1,200 compounds, of which about 210 (18%) were called active. Cut-off read from the data, not from the text of the source: active = inhibition above about 30%; inactive = the rest. These entries were drawn from the full list.", "data": [{"experiment": "fluorescence readout artefact check – biochemical, HTRF, uHTS, artefact control for SUMOylation inhibitor project, confirmation (AID 2069)", "settings": "HTRF interference counterscreen, at 35 µM, hits give high values", "values": [{"smiles": "O=C(O)c1cccc([N+](=O)[O-])c1C(=O)Nc1cccc2ccccc12", "inhibition": "-3.8% (inactive)"}, {"smiles": "Cc1ccccc1NC(=O)c1ccc(N/N=C/c2ccccc2O)c([N+](=O)[O-])c1", "inhibition": "24.7% (inactive)"}, {"smiles": "Cc1cc(NCCO)c2cc(O)ccc2n1", "inhibition": "57.5% (active)"}, {"smiles": "CCOc1ccc(N2CC(C(=O)NCc3ccc(F)cc3)CC2=O)cc1", "note": "(stereo not given)", "inhibition": "34.9% (active)"}, {"smiles": "COc1ccc(OC)c(/C=N/NC(=O)CCc2ccc(O)c(O)c2)c1", "inhibition": "17.9% (inactive)"}, {"smiles": "N#Cc1c(-c2cccs2)nc(SCc2ccc(Cl)cc2)[nH]c1=O", "inhibition": "21.6% (inactive)"}, {"smiles": "Cc1c(O)ccc2c(CC(=O)N[C@@H](Cc3ccc(O)cc3)C(=O)O)cc(=O)oc12", "inhibition": "39.9% (active)"}, {"smiles": "O=C(Nc1ccccc1F)Nc1cc(S(=O)(=O)N2CCOCC2)ccc1N1CCCC1", "inhibition": "6.3% (inactive)"}, {"smiles": "Cc1occc1C(=O)N1CCN(c2ccccc2)CC1", "inhibition": "0.55% (inactive)"}, {"smiles": "O=c1nc(Nc2ccc(Br)cc2)sc2ccc([N+](=O)[O-])cc12", "inhibition": "-4% (inactive)"}, {"smiles": "Cc1nn2cc(-c3ccccc3)nc2[nH]c1=O", "inhibition": "62.4% (active)"}, {"smiles": "O=C1/C(=C/c2coc3ccc(O)cc3c2=O)SC(=S)N1c1ccccc1", "inhibition": "4.9% (inactive)"}, {"smiles": "COc1ccc2c(c1)CC/C(=C\\C=C\\c1ccccc1)C2=O", "inhibition": "6.1% (inactive)"}, {"smiles": "COCCN(CCOC)S(=O)(=O)c1ccc(C(=O)Nc2nc3c(s2)CCc2ccccc2-3)cc1", "inhibition": "36.7% (active)"}, {"smiles": "COCCn1c(N)c(C(=O)NCc2cccs2)c2nc3ccccc3nc21", "inhibition": "28.6% (inactive)"}, {"smiles": "CCN(CC(=O)c1c(N)n(C)c(=O)n(C)c1=O)c1cccc2ccccc12", "inhibition": "11.8% (inactive)"}, {"smiles": "CC1=C(C(=O)Nc2ccccc2)C(c2ccc(C)cc2)N=C(Nc2nc3ccccc3o2)N1", "note": "(stereo not given)", "inhibition": "10.2% (inactive)"}, {"smiles": "Nc1c(N2CCOCC2)cc(Cl)c2nonc12", "inhibition": "3% (inactive)"}, {"smiles": "CC1=NN(c2ccc(Br)cc2)C(=O)/C1=C/c1cccs1", "inhibition": "-19.8% (inactive)"}, {"smiles": "Cn1c(C(=O)NCC2CCCO2)cc2c(=O)n3ccccc3nc21", "note": "(stereo not given)", "inhibition": "51% (active)"}, {"smiles": "CC1=NN(c2ccccc2)C(=O)C1", "inhibition": "7.95% (inactive)"}, {"smiles": "N#Cc1c(N(CCO)CCO)nc(N)c2c(N)nc3c(c12)CC(=O)N3Cc1cccs1", "inhibition": "25.1% (inactive)"}, {"smiles": "O=[N+]([O-])c1ccc(O)c(C=Nc2cccc3ncccc23)c1", "inhibition": "4.3% (inactive)"}, {"smiles": "Nc1nnc(CC(=O)N/N=C/c2cc([N+](=O)[O-])cc(Br)c2O)s1", "inhibition": "30% (active)"}, {"smiles": "O=C(NCCc1ccccc1)c1ccc2nc(-c3ccco3)c(-c3ccco3)nc2c1", "inhibition": "12.2% (inactive)"}, {"smiles": "COCCCn1c(C(=O)N2CCOCC2)cc2c(=O)n3ccccc3nc21", "inhibition": "52.1% (active)"}, {"smiles": "S=C(Nc1ccc2nsnc2c1)NC1CCCCC1", "inhibition": "10.2% (inactive)"}, {"smiles": "COc1ccc2c(C)c(C(=O)NCC(C)O)oc2c1OC", "note": "(stereo not given)", "inhibition": "38% (active)"}, {"smiles": "O=C(CC1CS(=O)(=O)CC1CC(=O)Oc1ccccc1F)Oc1ccccc1F", "note": "(stereo not given)", "inhibition": "5.6% (inactive)"}, {"smiles": "COc1ccc(S(=O)(=O)N(C)c2ccc(C(=O)NCc3ccccn3)cc2)cc1", "inhibition": "-4.1% (inactive)"}, {"smiles": "O=C(NNC(=O)c1sc2ccccc2c1Cl)Nc1ccc(Cl)cc1", "inhibition": "-5% (inactive)"}, {"smiles": "O=[N+]([O-])c1ccc2[nH]c(O)c(N=NC(=S)Nc3cccnc3)c2c1", "inhibition": "-5.4% (inactive)"}, {"smiles": "COc1cccc(NS(=O)(=O)c2ccc3c(c2)C2C=CCC2C(c2ccc(C(=O)O)cc2)N3)c1", "note": "(stereo not given)", "inhibition": "8.05% (inactive)"}, {"smiles": "CCn1c(NC(=O)c2ccccc2)nc2ccccc21", "inhibition": "1.3% (inactive)"}, {"smiles": "O=C(Cc1cc(=O)oc2cc(O)ccc12)NCC1CCC(C(=O)O)CC1", "note": "(stereo not given)", "inhibition": "44.1% (active)"}, {"smiles": "CC(C)c1ccc(S(=O)(=O)/N=C2/C=CC(=O)c3ccccc32)cc1", "inhibition": "11.3% (inactive)"}, {"smiles": "O=C(Nc1ccccc1)c1ccccc1CCc1ccccc1", "inhibition": "2.45% (inactive)"}, {"smiles": "COc1ccc(C(=O)Nc2ccc(-c3nnn(CC(=O)N4CCN(C(=O)c5ccco5)CC4)n3)cc2)cc1", "inhibition": "25.6% (inactive)"}, {"smiles": "COc1ccccc1C1Nc2cccc3cccc(c23)N1", "inhibition": "-18.4% (inactive)"}, {"smiles": "O=C(COc1ccc2oc(-c3ccco3)cc(=O)c2c1)N1CCCCC1", "inhibition": "39.8% (active)"}, {"smiles": "O=C(Nc1ccccc1)c1ccc2nc(-c3ccco3)c(-c3ccco3)nc2c1", "inhibition": "22.8% (inactive)"}, {"smiles": "N#Cc1cc2ccc(N3CCOCC3)cc2cc1C#N", "inhibition": "9.35% (inactive)"}, {"smiles": "O=[N+]([O-])c1cc2c(cc1/C=N/n1c(-c3ccccn3)n[nH]c1=S)OCO2", "inhibition": "0.15% (inactive)"}, {"smiles": "COc1ccc(NC(=O)C(=O)N/N=C\\c2ccc(CNC(=O)C(=O)Nc3ccc(C)c(C)c3)o2)c(OC)c1", "inhibition": "15.9% (inactive)"}, {"smiles": "Cc1cccc(S(=O)(=O)C(C#N)c2nc3ccccc3nc2N2CC(C)OC(C)C2)c1", "note": "(stereo not given)", "inhibition": "9.45% (inactive)"}, {"smiles": "CN(C)C=Nc1ccc2nc3c(cc2c1)[nH]c1ccccc13", "inhibition": "53.9% (active)"}, {"smiles": "CCOC(=O)c1c(NC(=O)C2C3C=CC(CC3)C2C(=O)O)sc(C)c1CC", "note": "(stereo not given)", "inhibition": "0.4% (inactive)"}, {"smiles": "N#Cc1c(N)nc2c(c1-c1ccc3c(c1)OCO3)CCc1ccccc1-2", "inhibition": "13.8% (inactive)"}, {"smiles": "N#CC1=C(SCC(=O)NC23CC4CC(CC(C4)C2)C3)NC(=O)C(C#N)C12CCCCC2", "note": "(stereo not given)", "inhibition": "4.6% (inactive)"}, {"smiles": "NNC(=O)c1oc2nc(-c3ccco3)cc(-c3ccco3)c2c1N", "inhibition": "9.15% (inactive)"}, {"smiles": "O=C(O)COc1ccccc1C(Nc1cccnc1)c1cc(Cl)c2cccnc2c1O", "note": "(stereo not given)", "inhibition": "30.4% (active)"}, {"smiles": "Cc1cccc2nc(-c3ccco3)c(Nc3ccc4c(c3)OCO4)n12", "inhibition": "-6.85% (inactive)"}, {"smiles": "Cc1ccc(NC(=S)Nc2cccc3ccccc23)cc1F", "inhibition": "-5.85% (inactive)"}, {"smiles": "CN1CCc2cc3c(c4c2[C@H]1[C@H](O)c1ccccc1-4)OCO3", "inhibition": "1.95% (inactive)"}, {"smiles": "O=C(O)CSc1cc(C(=O)c2ccccc2O)cn2c(=O)c3c(-c4ccccc4)csc3nc12", "inhibition": "7.6% (inactive)"}, {"smiles": "Cc1n[nH]c(=S)n(NC(=O)/C=C/C(=O)Nn2c(=S)[nH]nc(C)c2=O)c1=O", "inhibition": "51.5% (active)"}, {"smiles": "CCOc1ccc(NC(=O)c2ccc(NC(=O)c3ccc(CN4CCOCC4)cc3)cc2)cc1", "inhibition": "5.55% (inactive)"}, {"smiles": "Cc1ccc(-c2nn(-c3ccccc3)cc2/C=C2\\SC(=S)N(CCCCCC(=O)O)C2=O)o1", "inhibition": "37% (active)"}, {"smiles": "COCCNC(=O)c1c(N)n(CCC2=CCCCC2)c2nc3ccccc3nc12", "inhibition": "25.1% (inactive)"}, {"smiles": "CCc1ccc(NC(=O)C(CC)Sc2nc3cc4c(cc3c(=O)n2Cc2ccco2)OCO4)cc1", "note": "(stereo not given)", "inhibition": "6.65% (inactive)"}, {"smiles": "COc1ccccc1/C=C/C=N/NC(=O)c1cc(-c2ccco2)[nH]n1", "inhibition": "1.9% (inactive)"}, {"smiles": "O=C(CCCN1C(=O)/C(=C/c2ccco2)SC1=S)Nc1ccccc1C(=O)O", "inhibition": "1.8% (inactive)"}, {"smiles": "Cc1cc(NC(=O)CSc2nc3cc(C(=O)NCCCOC(C)C)ccc3c(=O)n2Cc2ccco2)no1", "inhibition": "6.6% (inactive)"}, {"smiles": "CCCCCn1c(N)c(C#N)c2nc3ccccc3nc21", "inhibition": "16.7% (inactive)"}, {"smiles": "Oc1ccc(NCc2ccccc2OCc2ccccc2F)cc1", "inhibition": "-9.2% (inactive)"}, {"smiles": "C=CCn1c(N)c(C(=O)Nc2ccccc2)c2nc3ccccc3nc21", "inhibition": "20.9% (inactive)"}, {"smiles": "COCCn1c(-c2cccs2)csc1=Nc1cccnc1", "inhibition": "3.35% (inactive)"}, {"smiles": "O=c1c(=Nc2ccccc2O)c(=O)c2ccccc12", "inhibition": "-6.7% (inactive)"}, {"smiles": "COc1cccc(C(c2c(C)[nH]n(-c3ccccc3)c2=O)c2c(C)[nH]n(-c3ccccc3)c2=O)c1OC", "inhibition": "-27.4% (inactive)"}, {"smiles": "Cc1ccc(NC(=O)CN2C(=O)S/C(=C/c3ccc(-c4cc(C(=O)O)ccc4C)o3)C2=O)cc1C", "inhibition": "37.2% (active)"}, {"smiles": "CCOc1ccc(C2C=C(c3ccccc3)Nc3ncnn32)cc1", "note": "(stereo not given)", "inhibition": "50.8% (active)"}, {"smiles": "S=C(Nc1ccc2nsnc2c1)N1CCCCC1", "inhibition": "16.2% (inactive)"}, {"smiles": "CCCCCCC(C)OC(=O)c1ccccc1C(=O)O", "note": "(stereo not given)", "inhibition": "3.05% (inactive)"}, {"smiles": "CCc1cc2c(=O)nc3n(c2s1)Cc1ccccc1/C3=C(/O)c1cccc([N+](=O)[O-])c1", "inhibition": "17% (inactive)"}, {"smiles": "CC(C)Cn1c(N)c(C(=O)NCC2CCCO2)c2nc3ccccc3nc21", "note": "(stereo not given)", "inhibition": "34% (active)"}, {"smiles": "O=C(N=Nc1c(O)[nH]c2ccc([N+](=O)[O-])cc12)c1ccccc1Cl", "inhibition": "7.65% (inactive)"}, {"smiles": "COCC(C)N1C(=O)Cc2c1nc(N)c1c(N)nc(N3CCN(c4ccccc4F)CC3)c(C#N)c21", "note": "(stereo not given)", "inhibition": "19.1% (inactive)"}, {"smiles": "Cc1[nH][nH]c(=O)c1C(c1c(C)[nH][nH]c1=O)c1cn(C)c2ccccc12", "inhibition": "-22.4% (inactive)"}, {"smiles": "O=C1C=C(N(CCO)Cc2ccccc2)c2ccccc2C1=O", "inhibition": "50.4% (active)"}, {"smiles": "CC(C)CC(=O)Nc1ccc(C(=O)Cn2nc(C(=O)O)c3ccccc3c2=O)cc1", "inhibition": "-7.35% (inactive)"}, {"smiles": "COc1ccc(-c2nc3ccncc3[nH]2)cc1OC", "inhibition": "46.5% (active)"}, {"smiles": "Cc1ccc(-c2nc3cc(N)ccc3o2)cc1", "inhibition": "55.7% (active)"}, {"smiles": "Cc1ccc(-c2nc3ccccc3o2)cc1NC(=O)c1ccc2c(c1)OCO2", "inhibition": "16.6% (inactive)"}, {"smiles": "CCN(CC)C(=O)C1CCCN(C(=O)Nc2ccc3nsnc3c2)C1", "note": "(stereo not given)", "inhibition": "17.5% (inactive)"}, {"smiles": "Cc1c(C(=O)c2ccc(Cl)cc2[N+](=O)[O-])c2ccccn2c1CCC#N", "inhibition": "2.8% (inactive)"}, {"smiles": "O=C1C2C3C=CC(C4CC34)C2C(=O)N1CCc1ccccc1", "note": "(stereo not given)", "inhibition": "8.65% (inactive)"}, {"smiles": "Cc1cccc(NC(=O)/C(C#N)=C/c2cn(CC(=O)NCc3ccco3)c3ccccc23)c1C", "inhibition": "13.7% (inactive)"}, {"smiles": "COc1ccc(/C=N/Nc2cc(N3CCCC3)nc(N3CCCC3)n2)cc1", "inhibition": "27.9% (inactive)"}, {"smiles": "O=C1C2C3C=CC(C3)C2C(=O)N1CNc1ccc(O)cc1", "note": "(stereo not given)", "inhibition": "-8.05% (inactive)"}, {"smiles": "CC(=O)Nc1ccc(NC(=O)Cn2c(-c3ccc(F)cc3)cnc2SCC(=O)Nc2c(C)cccc2C)cc1", "inhibition": "-6.5% (inactive)"}, {"smiles": "CCCCOc1ccc(/C=C/C(=O)Nc2ccc(C(N)=O)cc2)cc1", "inhibition": "10.9% (inactive)"}, {"smiles": "CN(C)S(=O)(=O)c1cc(NC(=O)CNCc2ccccc2)ccc1Cl", "inhibition": "-6% (inactive)"}, {"smiles": "C[n+]1cccc2cccc([O-])c21", "inhibition": "5.4% (inactive)"}, {"smiles": "O=C(CNc1ccc2ccccc2c1)N/N=C/c1cc2ccccc2nc1Cl", "inhibition": "2.4% (inactive)"}, {"smiles": "N#Cc1c(N)n(CCNC(=O)c2ccccc2)c2nc3ccccc3nc12", "inhibition": "19.1% (inactive)"}]}]}
